Key:
Conditions in all cases: concentration: 1 μM, replicates: in singlicate; n = 1
CHEK2 = test system: CHEK2
CIT = test system: CIT
CLK1 = test system: CLK1
CLK2 = test system: CLK2
CLK3 = test system: CLK3
CLK4 = test system: CLK4
CSF1R-autoinhibited = test system: CSF1R-autoinhibited
CSF1R = test system: CSF1R
CSK = test system: CSK
CSNK1A1L = test system: CSNK1A1L
CSNK1A1 = test system: CSNK1A1
CSNK1D = test system: CSNK1D
CSNK1E = test system: CSNK1E
CSNK1G1 = test system: CSNK1G1
CSNK1G2 = test system: CSNK1G2
CSNK1G3 = test system: CSNK1G3
CSNK2A1 = test system: CSNK2A1
CSNK2A2 = test system: CSNK2A2
CTK = test system: T1, CTK
T1 construct: gene MATK

DAPK1 = test system: DAPK1
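Note: KINOMEscan kinase panel screen.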

Row | Structure (SMILES) | %Inh (CHEK2) [%] | %Inh (CIT) [%] | %Inh (CLK1) [%] | %Inh (CLK2) [%] | %Inh (CLK3) [%] | %Inh (CLK4) [%] | %Inh (CSF1R-autoinhibited) [%] | %Inh (CSF1R) [%] | %Inh (CSK) [%] | %Inh (CSNK1A1L) [%] | %Inh (CSNK1A1) [%] | %Inh (CSNK1D) [%] | %Inh (CSNK1E) [%] | %Inh (CSNK1G1) [%] | %Inh (CSNK1G2) [%] | %Inh (CSNK1G3) [%] | %Inh (CSNK2A1) [%] | %Inh (CSNK2A2) [%] | %Inh (CTK) [%] | %Inh (DAPK1) [%]
1 | O=C(Nc1ccc2c(c1)OCO2)NC1CCN(c2ccnc(Nc3ccc(F)cc3)n2)C1 (centres unmarked) [GSK1379724] | 0 | 23 | 10 | 0 | 0 | 6 | 0 | 0 | 1 | 2 | 0 | 21 | 0 | 0 | 0 | 8 | 0 | 0 | 0 | 0
2 | CN1C(=O)C(Nc2ccc(Cl)c(C(=O)O)c2)=C(c2ccc(Cl)cc2)C1=O [SB-404290] | 0 | 0 | 18 | 7 | 25 | 2 | 0 | 3 | 0 | 15 | 0 | 0 | 38 | 0 | 0 | 15 | 18 | 7 | 0 | 0
3 | Cc1ccccc1-n1cnc2c(N)ncnc21 [SKF-97510] | 0 | 0 | 2 | 26 | 0 | 0 | 0 | 6 | 7 | 0 | 0 | 5 | 11 | 0 | 0 | 0 | 0 | 0 | 0 | 94.8
4 | O=C(Nc1n[nH]c2nc(-c3nccs3)c(Br)cc12)C1CCCC1 [SB-742609] | 0 | 36 | 22 | 0 | 4 | 0 | 0 | 3 | 0 | 6 | 25 | 42 | 11 | 0 | 0 | 22 | 0 | 0 | 0 | 0
5 | COc1cccc(NC(=O)NC2CCN(c3ccnc(Nc4ccc(F)cc4)n3)C2)c1 (centres unmarked) [GSK1379721] | 27 | 23 | 25 | 1 | 21 | 0 | 17 | 14 | 6 | 0 | 0 | 0 | 37 | 9 | 0 | 27 | 0 | 10 | 0 | 10
6 | COc1ccccc1CNC(=O)c1cc(C(=O)c2ccccc2C)c[nH]1 [GSK364507] | 0 | 9 | 17 | 0 | 0 | 9 | 0 | 11 | 0 | 20 | 0 | 28 | 20 | 15 | 0 | 9 | 0 | 100 | 0 | 0
7 | O=c1cc(N2CCOCC2)nc2n(Cc3cccc(Cl)c3Cl)ccn12 [GSK2286295] | 0 | 5 | 64 | 14 | 13 | 51 | 0 | 25 | 0 | 6 | 27 | 26 | 41 | 10 | 0 | 41 | 2 | 5 | 0 | 8
8 | O=C(Nc1n[nH]c2nc(-c3nccs3)c(Br)cc12)C1CC1 [SB-742251] | 0 | 3 | 1 | 0 | 11 | 0 | 17 | 0 | 0 | 19 | 0 | 21 | 14 | 13 | 0 | 0 | 0 | 36 | 15 | 0
9 | Cl.O=C(Nc1cccc(-c2nn3ncccc3c2-c2ccnc(Nc3cccnc3)n2)c1)c1c(F)cccc1F [GSK312879] | 0 | 30 | 19 | 3 | 0 | 12 | 0 | 17 | 18 | 4 | 0 | 15 | 24 | 8 | 0 | 15 | 1 | 0 | 25 | 2
10 | CN(C)CCN(C)C(=O)c1cc(-c2ccncc2)c(-c2ccc(Cl)c(O)c2)o1.Cl.Cl [SB-710397] | 12 | 21 | 18 | 0 | 9 | 25 | 0 | 3 | 0 | 20 | 62 | 90 | 93.4 | 0 | 0 | 14 | 0 | 4 | 0 | 4
